Paper PMC6792352, “Limited Chemical Structural Diversity Found to Modulate Thyroid Hormone Receptor in the Tox21 Chemical Library” (Environmental Health Perspectives, 2019)
Counter-ions that a name gives are not always drawn. Whole data set: some 7,300 compounds, median “AC50” near 90,000 nM, cut for the lowest 2% near 20,000 nM. Some of the results follow.

tested on: thyroid hormone receptor (endogenous TRα and TRβ); design: species or system GH3-TRE-Luc (rat pituitary); GH3-TRE-Luc luciferase reporter transactivation, agonist mode, qHTS; RXR ligands can also activate indirectly; settings: read-out: TR_LUC_GH3_Agonist_AC50, agonist mode, primary qHTS, 24 h

SMILES	AC50 [nM]
C[C@]12CC[C@H]3C(=CCc4cc(O)ccc43)[C@@H]1CCC2=O [Equilin]	3410
COc1ccc(OC)c(C(O)C(C)N)c1 (centres unmarked) [Methoxamine hydrochloride]	32000
Cc1cc(NC(=O)C(=O)O)cc(C)c1Oc1ccc(O)c2c1CCC2 [CP-634384]	1.47
CC1=C(/C=C/C(C)=C/C=C/C(C)=C/C(=O)O)C(C)(C)CCC1 [all trans-Retinoic acid]	319
CC1=C(/C=C/C(C)=C\C=C\C(C)=C\C(=O)O)C(C)(C)CCC1 [9-cis Retinoic acid]	4180
CC1=C(/C=C/C(C)=C/C=C/C(C)=C\C(=O)O)C(C)(C)CCC1 [13-cis Retinoic acid]	133
NCC(=O)CCC(=O)O [Aminolevulinic acid hydrochloride]	28700
CC(C)(C)CC(C)(C)c1ccc(O)c(Cc2ccc(Cl)cc2Cl)c1 [Clofoctol]	1370
O=C(O)Cc1cc(I)c(Oc2cc(I)c(O)c(I)c2)c(I)c1 [Tetrac, 3,3ʹ,5,5ʹ-tetraiodothyroacetic acid]	0.927
N[C@@H](Cc1cc(I)c(Oc2cc(I)c(O)c(I)c2)c(I)c1)C(=O)O [Levothyroxine]	7.89
C[C@H](CCC(=O)NCC(=O)O)[C@H]1CC[C@H]2[C@@H]3[C@H](O)C[C@@H]4C[C@H](O)CC[C@]4(C)[C@H]3C[C@H](O)[C@]12C [glycocholic acid]	51800
